From PubChem BioAssay
Active and inactive are the calls of the source.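 Rule for the calls: active = compounds whose cell count with miR-34 switched on is under 0.7 times the count with it off; inactive = the rest.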

Experiment: sensitizers of A549 cells to miR-34 induction, primary screen, imaging, A549 dox-inducible miR-34, nuclei and caspase counts (AID 1347080); note: test concentration not given here
Details: A549 miR-34 inducible, Hoechst nuclei count, 48 h
[1] = stronger effect = lower value, cell number ratio, induced over uninduced
[2] = measured here: relative caspase fold change +Dox/-Dox
[3] = measured here: total cells with miR-34 induction, stronger effect = lower value
[4] = measured here: total cells without miR-34 induction

Structure (SMILES) | fold change [1] | fold change [2] | cell count [3] | cell count [4]
N[C@@H](CCC(=O)N[C@@H](CSN=O)C(=O)NCC(=O)O)C(=O)O | 0.991 (inactive) | 0.986 | 5550 | 5600
CC(=O)OC1=C(C)NC(C)=C(OC(C)=O)C1c1ccccc1[N+](=O)[O-] | 0.849 (inactive) | 1.01 | 3570 | 4210
CCCCC[C@](C)(O)/C=C/[C@H]1[C@H](O)CC(=O)[C@@H]1C/C=C\CCCC(=O)O | 0.915 (inactive) | 1.22 | 5410 | 5910
CCCCCCCCCCCCCCCCCCCCCCCCC(=O)OC | 1.06 (inactive) | 0.88 | 6850 | 6470
CCCCC[C@H](O)/C=C/[C@@H]1C(C/C=C\CCCCN(C)C)[C@@H](O)C[C@H]1O (some centres undefined) | 0.95 (inactive) | 1.02 | 5640 | 5940
C/C(O)=C1\C(=O)[C@@H]2[C@H]3c4c[nH]c5cccc(c45)C[C@H]3C(C)(C)N2C1=O | 1.02 (inactive) | 0.893 | 2150 | 2100
O=C(O)CCC/C=C\C[C@@H]1[C@@H](/C=C/[C@@H](O)C2CCCCC2)[C@H](O)C[C@@H]1O | 0.938 (inactive) | 1.34 | 5910 | 6300
CC(C)(C)OC(=O)N1CCC(OCc2nc(-c3ccncc3)no2)CC1 | 1.03 (inactive) | 0.58 | 5600 | 5430
CCCCC[C@H](O)/C=C/[C@H]1[C@@H](O)CC(=O)[C@@H]1CCCCCCC(=O)O | 0.965 (inactive) | 1.07 | 5320 | 5510
CC(C)CCCC(C)CCCC(C)CCCC(C)CC(=O)O (centres undefined) | 0.992 (inactive) | 0.832 | 5990 | 6040
CCCCCCCCCCCCCCCNC(=O)C1CCCCC1 | 1.13 (inactive) | 0.274 | 6830 | 6070
O=C(NCc1ccc(Cl)c(Cl)c1)O[C@H]1CCc2ccccc21 | 1.02 (inactive) | 1.19 | 5770 | 5680
CCCCC/C=C\C/C=C\CCCCCCCC(=O)O[C@H](COC(=O)CCCCCCCCCCCCCCC)COP(=O)(O)OCCN | 0.789 (inactive) | 0.779 | 4540 | 5760
CCCCC[C@H](O)/C=C/[C@@H]1[C@@H](CCCCCCC(=O)O)[C@H](O)C[C@@H]1O | 0.98 (inactive) | 1.16 | 6220 | 6350
CCCCCCCCCCCCCCCC(=O)OC[C@@H](O)COP(=O)(O)O | 0.985 (inactive) | 0.427 | 5760 | 5850
CC(C)ON(CC(=O)NO)S(=O)(=O)c1ccc(-c2ccccc2)cc1 | 0.989 (inactive) | 1.73 | 6160 | 6240
CCCCC[C@@](C)(O)/C=C/[C@H]1[C@H](O)CC(=O)[C@@H]1C/C=C\CCCC(=O)O | 1.04 (inactive) | 1.07 | 5770 | 5570
CC(C)=CCC/C(C)=C/CC/C(C)=C/C(O)P(=O)(O)O (centres undefined) | 0.968 (inactive) | 0.767 | 5800 | 5990
CCCCCCCCCCCCCCCCC(=O)NCCO | 1.04 (inactive) | 0.673 | 6030 | 5800

Structure (SMILES) | fold change [1] | fold change [2] | cell count [3] | cell count [4]
O=C(O)CCC/C=C/C[C@@H]1[C@@H](/C=C/[C@@H](O)COc2cccc(C(F)(F)F)c2)[C@H](O)C[C@@H]1O | 0.985 (inactive) | 1.11 | 6470 | 6570
COc1ccc(-c2nc3cc(F)ccc3s2)cc1OC | 0.915 (inactive) | 0.244 | 4920 | 5370
CCCCC/C=C\C/C=C\CCCC/C=C\CCCC(=O)O | 0.985 (inactive) | 0.344 | 5360 | 5440
C[C@H](CCCO)[C@H]1CC[C@H]2[C@@H]3[C@H](O)C[C@H]4C[C@H](O)CC[C@]4(C)[C@H]3C[C@H](O)[C@]12C | 0.949 (inactive) | 1.07 | 5800 | 6110
CC/C=C\C/C=C\C/C=C\C/C=C\C/C=C\C/C=C\CCC(=O)NCCO | 0.934 (inactive) | 0.411 | 5920 | 6340
CCCCNC(=O)NS(=O)(=O)c1ccc(CO)cc1 | 1.05 (inactive) | 0.775 | 5120 | 4890
O=C(OCc1ccccc1)[C@H](O)c1ccccc1 | 1.04 (inactive) | 0.545 | 5580 | 5350
CCCCCCCC/C=C\CCCCCC(=O)O | 0.938 (inactive) | 0.407 | 5490 | 5860
CCCCCCOC(=O)[C@@]1(O)CC2OC1(C)n1c3ccccc3c3c4c(c5c6ccccc6n2c5c31)C(=O)NC4 (some centres undefined) | 0.758 (inactive) | 1.42 | 4880 | 6430
CCCCCCCCCCCCCCCCOC[C@H](COP(=O)([O-])OCC[N+](C)(C)C)OCC | 0.91 (inactive) | 1.05 | 5080 | 5580
COc1ccc2c(c1)c(CC(=O)Nc1cccnc1)c(C)n2C(=O)c1ccc(Cl)cc1 | 0.996 (inactive) | 0.947 | 5760 | 5780
COc1ccc2c(c1)c(CC(=O)SC[C@H](NC(C)=O)C(=O)OCCCCO[N+](=O)[O-])c(C)n2C(=O)c1ccc(Cl)cc1 | 1.08 (inactive) | 0.702 | 6270 | 5810
CCCCC[C@H](O)/C=C/[C@H]1[C@H](O)CC(=O)[C@@H]1CCCCCCCO | 0.891 (inactive) | 2.02 | 5100 | 5730
c1ccc([B-]2(c3ccccc3)[NH2+]CCO2)cc1 | 0.926 (inactive) | 1.45 | 3950 | 4260
CCCCC/C=C\C/C=C\C/C=C\C/C=C\CCCC(=O)NC[C@]1(C)CCC[C@]2(C)c3ccc(C(C)C)cc3CC[C@@H]12 | 0.99 (inactive) | 1.27 | 5530 | 5580
CCCCCC1OC(O)CC1SC[C@H](NC(C)=O)C(=O)O (some centres undefined) | 0.93 (inactive) | 1.14 | 5580 | 6010
O=C(CCCCc1ccccc1)C(F)(F)C(F)(F)F | 0.952 (inactive) | 1.77 | 5980 | 6280
Cc1c(C(=O)c2ccccc2)c(N)c(-c2ccccc2)n1Cc1ccc(Cl)cc1 | 0.936 (inactive) | 1.39 | 5890 | 6290
CC(C)=CCC/C(C)=C/CC/C(C)=C/CC[C@]1(C)CCc2cc(O)cc(C)c2O1 | 0.922 (inactive) | 1.06 | 5270 | 5720

Structure (SMILES) | fold change [1] | fold change [2] | cell count [3] | cell count [4]
OC[C@H]1O[C@H](O[C@H]2[C@H](O)[C@@H](O)[C@H](O)O[C@@H]2CO)[C@H](O)[C@@H](O)[C@@H]1O | 0.99 (inactive) | 0.551 | 8780 | 8870
Cc1nnsc1C(=O)Nc1ccc(-n2nc(C(F)(F)F)cc2C(F)(F)F)cc1 | 1.08 (inactive) | 1.08 | 5850 | 5430
C#CCCC[C@@H](O)CCCCCCCCCCC(=O)O | 0.902 (inactive) | 1.14 | 5310 | 5890
Cc1nc(COP(=O)(O)O)cc(CN(CCN(CC(=O)O)Cc2cc(COP(=O)(O)O)nc(C)c2O)CC(=O)O)c1O.[Mn] | 1.02 (inactive) | 0.746 | 9240 | 9050
CCCCC[C@H](O)/C=C/[C@H]1[C@H](O)CC(=O)[C@@H]1C/C=C/CCCC(=O)O | 0.972 (inactive) | 1.22 | 5510 | 5670
Clc1ccc(/C=C/c2cc(Cl)cc(Cl)c2)cc1 | 1.02 (inactive) | 0.743 | 5370 | 5270
O=C(Cc1ccccc1Nc1c(Cl)cccc1Cl)Oc1ccc(-c2cc(=S)ss2)cc1 | 0.933 (inactive) | 1.55 | 6130 | 6570
CCCCC[C@H](O)/C=C/[C@@H]1[C@H](C/C=C\CCCC(=O)O)[C@H](O)C[C@H]1O | 0.921 (inactive) | 1.6 | 5020 | 5450
CC/C=C\C/C=C\C/C=C\C/C=C\CCCCCCC(=O)O | 1.03 (inactive) | 1 | 5320 | 5150
CCCC/C=C\CCCCCCCC(=O)OC | 1.02 (inactive) | 0.704 | 5700 | 5570
O=C(O)CCC/C=C/C[C@@H]1[C@@H](CC[C@@H](O)CCc2ccccc2)[C@H](O)C[C@@H]1O | 0.961 (inactive) | 1.3 | 5820 | 6060
CCCCCCCCCCCC(=O)CC(=O)N[C@H]1CCOC1=O | 1.1 (inactive) | 1.72 | 6190 | 5610
CCCCC[C@H](O)/C=C/[C@@H]1[C@@H](C/C=C\CCCC(=O)OCC(O)CO)[C@@H](O)C[C@H]1O (some centres undefined) | 0.942 (inactive) | 1.39 | 5810 | 6170
CCCCC/C=C/C/C=C/CCCCCCCC(=O)O | 1.12 (inactive) | 0.989 | 6880 | 6150
CCN(CC)C(=O)CCC/C=C\C[C@@H]1[C@@H](/C=C/[C@@H](O)CCc2ccccc2)[C@H](O)C[C@@H]1O | 0.995 (inactive) | 1.45 | 5990 | 6020
CCCCCCCOC(=O)Cc1c(C)n(C(=O)c2ccc(Cl)cc2)c2ccc(OC)cc12 | 0.949 (inactive) | 0.801 | 6160 | 6490
CCCCC[C@H](O)/C=C/[C@H]1C2COC(C2)[C@@H]1C/C=C/CCCC(=O)O (some centres undefined) | 0.903 (inactive) | 0.876 | 5790 | 6410
CCCCCC(=O)CC[C@H]1C=CC(=O)[C@@H]1C/C=C\CCCC(=O)O | 0.899 (inactive) | 1.77 | 5230 | 5820
